The list is not random: actives were taken first. Their share in the collection is about 17%.
TDP1 inh – qHTS Assay for Inhibitors of Tyrosyl-DNA Phosphodiesterase (TDP1). recombinant TDP1, AlphaScreen DNA substrate cleavage. Potency, µM (highest dose often 130 µM), actives largely listed as inhibitors. hit rate 0.28% among 350,000; note: nearly all actives have a fitted effect of over 40% in size
Target sequence (Q9NUW8 whole entry, looked up): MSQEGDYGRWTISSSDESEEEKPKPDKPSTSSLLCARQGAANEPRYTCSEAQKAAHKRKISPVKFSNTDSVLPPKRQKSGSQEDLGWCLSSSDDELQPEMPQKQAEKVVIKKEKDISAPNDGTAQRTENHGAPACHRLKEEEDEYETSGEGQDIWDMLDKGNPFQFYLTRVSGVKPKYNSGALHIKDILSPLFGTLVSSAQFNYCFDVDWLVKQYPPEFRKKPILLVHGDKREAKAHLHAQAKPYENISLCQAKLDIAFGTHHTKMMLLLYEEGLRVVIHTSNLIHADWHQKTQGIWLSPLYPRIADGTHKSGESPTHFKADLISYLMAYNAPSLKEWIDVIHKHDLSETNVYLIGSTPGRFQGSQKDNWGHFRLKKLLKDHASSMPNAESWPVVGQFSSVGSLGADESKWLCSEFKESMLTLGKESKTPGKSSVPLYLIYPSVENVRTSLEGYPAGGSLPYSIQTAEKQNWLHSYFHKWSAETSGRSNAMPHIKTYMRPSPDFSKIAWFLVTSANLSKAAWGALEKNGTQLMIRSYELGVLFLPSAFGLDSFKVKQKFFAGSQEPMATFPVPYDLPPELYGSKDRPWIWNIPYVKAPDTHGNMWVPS
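Here, a 5' biotin and 3' phosphotyrosine-FITC DNA oligonucleotide reports Tdp1 activity: intact substrate bridges AlphaScreen beads, while cleavage leaves a 3' phosphate and drops signal. All incubations at room temperature.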
DT40 TDP1 CPT – qHTS for Inhibitors of human tyrosyl-DNA phosphodiesterase 1 (TDP1): qHTS in cells in presence of CPT | AID 686979, 2013 | chicken DT40 Tdp1-/-;hTDP1 cells + 20 nM CPT, ATP luminescence, 48 h | hit rate 12% among 420,000 | Potency, µM (series often up to 46.2 µM), actives largely listed as inhibitors; note: nearly all actives have a fitted effect of over 55% in size
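Chicken DT40 Tdp1-/- cells stably complemented with human TDP1 were seeded at 400 cells/well in medium containing 20 nM camptothecin, exposed to pin-transferred compounds, and grown at 37 °C for at least 48 hr. Viability was read as ATP luminescence.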
DT40 TDP1 no CPT – qHTS for Inhibitors of human tyrosyl-DNA phosphodiesterase 1 (TDP1): qHTS in cells in absence of CPT | AID 686978, 2013 | hit rate 15% among 420,000 | Potency, µM (top dose mostly 46.2 µM), hits mostly inhibitors | DT40 Tdp1-/- hTDP1 cells, no CPT, ATP luminescence, 48 h; note: nearly all actives have a fitted effect of over 55% in size
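A cellular qHTS used chicken DT40 cells lacking endogenous Tdp1 but carrying stably transfected human TDP1. Compounds were applied without camptothecin, and cell growth kinetics were judged by ATP-dependent luminescence after ≥48 hr.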
ClpP mod – qHTS Assay for Activators of ClpP | Potency, µM (titrated, usually from 57.5 µM) | purified B. subtilis ClpP, FRET peptide cleavage, 20 min | hit rate 1.9% among 340,000 | ATP-dependent Clp protease proteolytic subunit (Bacillus subtilis (strain 168)), P80244; active = well fitted falling curve with a large enough effect; inconclusive = small, poorly fitted or top-dose-only effect; inactive = no such curve, though single readings can be large or run the other way; note: the source files actives as falling curves though it sought activators and does not explain the sign; nearly all actives have a fitted effect of over 65% in size
Target sequence (P80244 whole entry, looked up): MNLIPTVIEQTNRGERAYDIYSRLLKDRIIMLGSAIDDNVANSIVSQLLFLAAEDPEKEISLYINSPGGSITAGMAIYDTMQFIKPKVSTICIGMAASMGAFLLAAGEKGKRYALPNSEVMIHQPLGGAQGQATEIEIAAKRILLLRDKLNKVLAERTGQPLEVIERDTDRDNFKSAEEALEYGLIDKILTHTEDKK
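Buffer: 100 mM Tris/HCl pH8, 100 mM KCl, 0.05% low protease BSA, 2.5% glycerol, 0.01% Tween-20. ClpP 10 microg/mL final; 20 min RT; delta FRET normalized to ADEP and DMSO controls.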
Of the large screens only hits and unclear results are named; the others gave an inactive call. Unless noted, calls come from the whole dose curve; as a rule, active = well fitted curve in the direction sought with a large enough effect; inconclusive = small, poorly fitted or top-dose-only effect, or another doubt; inactive = no such curve, though single readings can be large; an effect the other way counts as inactive or inconclusive.

COc1cccc(N2CCN(c3ncnc4c3[nH]c3ccccc34)CC2C)c1 (configuration not stated)	none (no result: DT40 TDP1 CPT, DT40 TDP1 no CPT, ClpP mod)
O=C(NCCc1ccccc1)c1ccc2c(c1)CCN2S(=O)(=O)c1ccc(Cl)cc1	DT40 TDP1 CPT inconclusive, DT40 TDP1 no CPT inconclusive
COc1ccc(-n2c(SCC(=O)Nc3cc(C)on3)nc3c(c2=O)SC(C)C3)cc1 (configuration not stated)	DT40 TDP1 no CPT inconclusive (no result: TDP1 inh)
NS(=O)(=O)c1cccc2c1c([N+](=O)[O-])cc1[nH]c(=O)c(=O)[nH]c12	none (no result: TDP1 inh, ClpP mod)
Cc1cc(NC(=O)c2cc3ccccc3o2)ccc1NC(=O)c1ccccc1	DT40 TDP1 no CPT inconclusive (no result: TDP1 inh, ClpP mod)
COc1cccc(CN2CCc3nc(Nc4ccc5c(c4)OCCO5)ncc3C2)c1OC	DT40 TDP1 CPT 21µM, DT40 TDP1 no CPT 8.2µM
O=C(NC1CC1)c1ccc(-n2cccc2)cc1	DT40 TDP1 no CPT inconclusive (no result: ClpP mod)
COc1ccc(NC(=O)CSc2ccccc2)cc1S(=O)(=O)N1CCOCC1	none
COC(=O)c1ccc(N2CCN(C)CC2)c(NC(=O)COc2ccc(OC)cc2)c1	DT40 TDP1 CPT 21µM
Cc1ccc(C(C)C)c(OCCSc2nc3ccccc3n2CC(O)CO)c1 (configuration not stated)	DT40 TDP1 CPT 13µM, DT40 TDP1 no CPT 16µM
COc1ccc(S(=O)(=O)N2CCN(C(=O)CCSc3ccccc3)CC2)cc1	DT40 TDP1 CPT 11.6µM, DT40 TDP1 no CPT inconclusive
O=C(COCc1cc(-c2ccco2)on1)Nc1cc(Cl)ccc1O	DT40 TDP1 CPT inconclusive, DT40 TDP1 no CPT inconclusive
COCCCNC(=O)c1c(NC(=O)Cc2coc3cc(C)ccc23)sc2c1CCCC2	DT40 TDP1 CPT 16µM, DT40 TDP1 no CPT 16µM, ClpP mod inconclusive
Cc1cc(C)cc(NC(=O)CSc2nc(=O)n(Cc3ccccn3)c3c2CCC3)c1	DT40 TDP1 CPT inconclusive, DT40 TDP1 no CPT inconclusive
Cc1ccc(NC(=O)c2ccc(CSc3ccccn3)cc2)cc1	DT40 TDP1 CPT inconclusive, DT40 TDP1 no CPT 23µM
COc1cc(/C=C/c2cc[n+](C)c3ccccc23)cc(OC)c1OC	none (no result: TDP1 inh)
COc1ccc(Nc2nc3ccc(Cl)cc3n3nnnc23)cc1OC	DT40 TDP1 CPT inconclusive, DT40 TDP1 no CPT 16.4µM
CCCCCCCCCCCCCCCC[n+]1ccc(C)cc1	DT40 TDP1 CPT 0.891µM, DT40 TDP1 no CPT 0.501µM (no result: TDP1 inh)
CCNC(=O)c1c(NC(=O)Cc2coc3cc(C)ccc23)sc2c1CCCC2	DT40 TDP1 CPT 12µM, DT40 TDP1 no CPT 18µM
Cc1ccc(CNCc2cn[nH]c2-c2ccc(C)cc2)cc1	DT40 TDP1 CPT 7.9µM, DT40 TDP1 no CPT 13µM
COc1ccc(N2C(=O)c3ccccc3NC(=O)C2C(=O)Nc2ccc3c(c2)OCCO3)cc1 (configuration not stated)	DT40 TDP1 CPT inconclusive (no result: TDP1 inh)
CCCCCN(C(=O)CCC(=O)OCCOc1ccccc1)c1c(N)n(CCCC)c(=O)[nH]c1=O	none
CC(=O)N1CCN(C2=NC(=O)/C(=C/c3ccc(OS(=O)(=O)c4ccccc4)cc3)S2)CC1	DT40 TDP1 CPT 21µM, DT40 TDP1 no CPT inconclusive
COc1cccc(CNS(=O)(=O)c2ccc(N3CCCCS3(=O)=O)cc2)c1	DT40 TDP1 CPT 23µM, DT40 TDP1 no CPT 16µM
CC(C)c1c(O)ccc2c1CC[C@H]1C(C)(C)CCC[C@]21C	DT40 TDP1 CPT 13µM, DT40 TDP1 no CPT inconclusive (no result: TDP1 inh)
CCCCn1c(C(C)NC(=O)c2ccccc2)nc2ccccc21 (configuration not stated)	DT40 TDP1 CPT inconclusive, DT40 TDP1 no CPT inconclusive
c1ccc(NN(Cc2ccncc2)c2ccccc2)cc1	DT40 TDP1 no CPT inconclusive (no result: TDP1 inh)
O=C(NCCN1CCN(c2ccccc2)CC1)Nc1cccc(Br)c1	DT40 TDP1 CPT inconclusive, DT40 TDP1 no CPT 29µM
COCCNC(=O)c1cccc2c(-c3cnn(C)c3)coc12	none (no result: TDP1 inh)
COc1ccc2c(CC(=O)Nc3ccc(OC)c(S(=O)(=O)N4CCOCC4)c3)coc2c1	DT40 TDP1 no CPT inconclusive
COC(=O)C1=C(C(=O)OC)[C@@H]2Nc3ccccc3[C@@]23C[C@@H](C(=O)OC)N(S(=O)(=O)c2ccc(Br)cc2)C3=N1	none (no result: DT40 TDP1 CPT, DT40 TDP1 no CPT, ClpP mod)
CSCC[C@H](NC(=O)[C@H](CC(C)C)NC(=O)[C@H](Cc1c[nH]c2ccccc12)NC(=O)[C@H](CCC(N)=O)NC(=O)[C@@H](NC(=O)[C@H](Cc1ccccc1)NC(=O)[C@H](CC(=O)O)NC(=O)[C@H](CCC(N)=O)NC(=O)[C@H](C)NC(=O)[C@H](CCCNC(=N)N)NC(=O)[C@H](CCCNC(=N)N)NC(=O)[C@H](CO)NC(=O)[C@H](CC(=O)O)NC(=O)[C@H](CC(C)C)NC(=O)[C@H](Cc1ccc(O)cc1)NC(=O)[C@H](CCCCN)NC(=O)[C@H](CO)NC(=O)[C@H](Cc1ccc(O)cc1)NC(=O)[C@H](CC(=O)O)NC(=O)[C@H](CO)NC(=O)[C@@H](NC(=O)[C@H](Cc1ccccc1)NC(=O)[C@@H](NC(=O)CNC(=O)[C@H](CCC(N)=O)NC(=O)[C@H](CO)NC(=O)[C@@H](N)Cc1cnc[nH]1)[C@@H](C)O)[C@@H](C)O)C(C)C)C(=O)N[C@@H](CC(N)=O)C(=O)N[C@H](C(=O)O)[C@@H](C)O	none (no result: DT40 TDP1 CPT, DT40 TDP1 no CPT, ClpP mod)
Oc1ccc(/C=N/Nc2nccnc2Cl)c(O)c1	DT40 TDP1 CPT 3.3µM, DT40 TDP1 no CPT 3.3µM
Cc1nc2c(ccc3nc(NC(=O)C(c4ccccc4)c4ccccc4)sc32)s1	DT40 TDP1 CPT 7.3µM, DT40 TDP1 no CPT 7.3µM
CCC1(c2ccc(F)cc2)NC(=O)N(CC(=O)N(C)C2CCS(=O)(=O)C2)C1=O (configuration not stated)	none (no result: TDP1 inh)
COCC(=O)N1CCC(Oc2ccc(C(=O)N(C)CCCC3CCCC3)cc2)CC1	DT40 TDP1 CPT 18.4µM, DT40 TDP1 no CPT 20.6µM
Cc1ccc(Nc2nc(NCc3cccs3)nc3ccsc23)c(C)c1	DT40 TDP1 CPT 23µM, DT40 TDP1 no CPT 9.2µM, ClpP mod inconclusive (no result: TDP1 inh)
CNC(=O)/C(C#N)=C/c1cc(C)n(-c2ccc(N3CCOCC3)cc2)c1C	DT40 TDP1 CPT 3.3µM, DT40 TDP1 no CPT inconclusive
O=S(=O)(NCCOCC(F)(F)C(F)F)c1ccc2oc3ccccc3c2c1	DT40 TDP1 CPT 26µM, DT40 TDP1 no CPT 13µM
CCCOc1ccc(C(=O)Nc2ccc(Cl)c(-c3nc4ncccc4o3)c2)cc1	DT40 TDP1 CPT 23µM, DT40 TDP1 no CPT 10µM
C[C@H](CO)N1C[C@H](C)[C@@H](CN(C)Cc2ccc(Oc3ccccc3)cc2)Oc2cc(Br)ccc2S1(=O)=O	DT40 TDP1 CPT 23.1µM, DT40 TDP1 no CPT 11.6µM (no result: TDP1 inh)
CCOC(=O)C1CCCN(C(=O)c2ccc3c(c2)sc2nc(-c4cccc(OC)c4)cn23)C1 (configuration not stated)	DT40 TDP1 CPT 18µM, DT40 TDP1 no CPT 15µM
COc1ccc2ccccc2c1CNC(C)c1ccccc1 (configuration not stated)	DT40 TDP1 CPT 7.3µM, DT40 TDP1 no CPT 10µM (no result: TDP1 inh)
COc1ccc(OC)c(NC(=O)CSc2nc3ccccc3c(=O)n2CC2CCCO2)c1 (configuration not stated)	none
Cn1nc(C(C)(C)C)cc1C(=O)N1CCCCC1c1cc(C(=O)Nc2ccccc2Cl)no1 (configuration not stated)	DT40 TDP1 CPT 21µM, DT40 TDP1 no CPT 21µM (no result: TDP1 inh)
O=[N+]([O-])c1ccc(NN=Cc2ccccc2O)nc1	DT40 TDP1 CPT 5.8µM, DT40 TDP1 no CPT 5.8µM (no result: TDP1 inh)
Nc1nc(SCn2nnc3ccccc3c2=O)n[nH]1	none
CN1CCN(C(=S)NC(=O)c2ccc(Br)cc2)CC1	DT40 TDP1 CPT inconclusive, DT40 TDP1 no CPT 5.2µM (no result: TDP1 inh, ClpP mod)
O=C(/C=C/c1ccc(F)cc1)N1CC[C@@]2(O)CCCC[C@H]2C1	none (no result: ClpP mod)
CCOC(=O)[C@]12CCCC=C1N(Cc1ccccc1)C(=O)[C@H](CC(=O)N1CCCCCC1)C2	DT40 TDP1 CPT inconclusive, DT40 TDP1 no CPT inconclusive (no result: TDP1 inh)
O=S(=O)(c1ccccc1)N1CCN(Cc2ccc(Cl)cc2)CC1	DT40 TDP1 no CPT inconclusive
CO[C@@]1(NC(=O)CSC[C@@H](N)C(=O)O)C(=O)N2C(C(=O)O)=C(CSc3nnnn3C)CS[C@@H]21	none (no result: TDP1 inh, ClpP mod)
COc1ccc(Cl)cc1NC(=O)C(C)n1nnc2sc3c(c2c1=O)CCCC3 (configuration not stated)	DT40 TDP1 CPT 21µM, DT40 TDP1 no CPT 13µM
Cc1ccc(NC(=O)C2CCCN(c3ncnc4c3nc3n4CCCCC3)C2)c(Br)c1 (configuration not stated)	DT40 TDP1 CPT 5.8µM, DT40 TDP1 no CPT 4.1µM
CC(C)(C)OC(=O)C[C@H]1C/C=C\C[C@@H](CC(=O)N(CCO)Cc2ccccc2)C(=O)N[C@H](Cc2c[nH]c3ccccc23)COC1=O	DT40 TDP1 CPT inconclusive, DT40 TDP1 no CPT 18µM
COc1ccc(N(CC(=O)Nc2cc([N+](=O)[O-])ccc2C)S(C)(=O)=O)cc1OC	DT40 TDP1 CPT inconclusive (no result: ClpP mod)
Cc1cc[n+](Cc2ccccc2)c(N)c1	none (no result: TDP1 inh)
Cc1cccc(C)c1Nc1sc(C(=O)c2ccccc2)c(N)c1C(=O)Nc1ccc(F)cc1	DT40 TDP1 CPT inconclusive, DT40 TDP1 no CPT 21µM

Source: PubChem (National Center for Advancing Translational Sciences (NCATS))
